Test results taken from PubChem BioAssay AID1671190 (National Center for Advancing Translational Sciences (NCATS), 2021).
Hit rate of the full screen: of about 580,000 compounds, about 6,100 (1.1%) were called active. Inconclusive results (about 15%) are left out. The entries come from a sample that favours actives as a whole. A number with no mark means an inactive call. Calls come from the whole dose curve; as a rule, active = well fitted inhibition curve with a large enough effect; inconclusive = small, poorly fitted or top-dose-only effect, or another doubt; inactive = no such curve, though single readings can be large or run the other way.
% is set by controls: 0 for no effect and ±100 for the full control effect; potency is the fitted concentration of half-maximal effect.

These molecules were tested against Polyunsaturated fatty acid lipoxygenase ALOX12 (Homo sapiens) (UniProt P18054) (assay: Primary qHTS assay for inhibitors of human arachidonate 12S-lipoxygenase (ALOX12): Round 2). Conditions: purified 12hLO, xylenol orange hydroperoxide absorbance; series mostly up to 108 µM; activity change, negative = inhibition: at the top concentration.
Chain of Polyunsaturated fatty acid lipoxygenase ALOX12 (Homo sapiens) (P18054 whole entry, looked up): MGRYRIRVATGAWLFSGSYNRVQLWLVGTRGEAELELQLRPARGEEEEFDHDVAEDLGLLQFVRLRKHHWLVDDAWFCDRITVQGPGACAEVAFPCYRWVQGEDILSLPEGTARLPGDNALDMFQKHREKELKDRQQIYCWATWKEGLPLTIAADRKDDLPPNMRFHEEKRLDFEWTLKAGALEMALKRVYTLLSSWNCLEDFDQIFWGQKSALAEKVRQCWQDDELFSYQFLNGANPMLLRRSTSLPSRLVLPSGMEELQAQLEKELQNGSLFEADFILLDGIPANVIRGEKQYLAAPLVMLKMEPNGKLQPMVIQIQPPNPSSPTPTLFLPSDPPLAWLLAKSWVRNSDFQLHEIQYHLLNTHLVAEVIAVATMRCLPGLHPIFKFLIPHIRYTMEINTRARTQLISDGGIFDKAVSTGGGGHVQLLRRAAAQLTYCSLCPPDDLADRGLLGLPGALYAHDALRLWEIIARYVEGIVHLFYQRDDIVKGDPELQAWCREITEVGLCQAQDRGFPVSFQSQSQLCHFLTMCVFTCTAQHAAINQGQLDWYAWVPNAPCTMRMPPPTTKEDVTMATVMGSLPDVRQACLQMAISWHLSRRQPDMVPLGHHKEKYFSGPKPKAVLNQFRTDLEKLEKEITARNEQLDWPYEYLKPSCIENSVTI
Method in brief: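 Purified human 12hLO (150 nM final) in 25 mM Hepes, 0.01% Triton X-100, pH 7.0 was preincubated 15 min at room temperature with compound. Then 40 uM arachidonic acid was added, 30 min. Hydroperoxide was read by Fe-XO absorbance ratio 573/405 nm.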
With `COc1ccc(OCc2n[nH]c(=S)n2N)cc1` the Potency was 15.8 µM (active). For `O=C(NC1CCN(Cc2ccccc2)C1)c1cc2ccccc2oc1=O` (stereo unspecified), the “activity change, negative = inhibition” value was 7.23%. For `COc1ccc(Cc2nnc(SCc3nc4ccccc4c(=O)[nH]3)n2CC(C)C)cc1`, the “activity change, negative = inhibition” value was 5.98%. In the case of `CCc1c(C(=O)O)csc1C`, the “activity change, negative = inhibition” value is reported as 4.31%. `CCCc1nc2c(-c3ccc(Cl)cc3)c(C)[nH]n2c(=O)c1Cl` was tested, and the “activity change, negative = inhibition” value was -11.8%. `Cc1ccc(N2C(=O)C3N=NN(CC(=O)N4N=C(c5cccc6ccccc56)CC4c4ccccc4)C3C2=O)cc1` (stereo unspecified) was tested, and the “activity change, negative = inhibition” value was 0%. In the case of `OC1CC([C@@H](Cc2ccccn2)NC2CCC3(CCNCC3)CC2)C1` (stereo partly specified), the “activity change, negative = inhibition” value is reported as -5.73%. In the case of `O=C(OCc1cn([C@@H]2C[C@H](c3ccc(Cl)cc3)N(Cc3cccs3)C[C@H]2O)nn1)c1ccccc1`, the “activity change, negative = inhibition” value is reported as -2.55%. `O=C(/C=C/c1ccco1)NC1CCC(c2ccccc2)CC1` (stereo unspecified) was tested, and the Potency was 7.94 µM (active). In the case of `COc1ccc(N2C(=O)C(C)(C)CS2(=O)=O)cc1S(=O)(=O)Nc1ccc(F)c(Cl)c1`, the “activity change, negative = inhibition” value is reported as 1.34%. In the case of `Cc1ccccc1-c1cc(=O)c2cc(NC(=O)c3ccccc3F)ccc2o1`, the “activity change, negative = inhibition” value is reported as 12.3%. In the case of `CCc1nnc(NS(=O)(=O)c2ccc(NC(=S)NC(=O)c3cccs3)cc2)s1`, the Potency is reported as 22.4 µM (active). For `COc1cccc(CN2Cc3cc(NC(=O)Cc4cccs4)ccc3OC(C)C2=O)c1OC` (stereo unspecified), the “activity change, negative = inhibition” value was -4.41%. With `Cc1nc(N2CCN(CC(=O)N3CCCC3)CC2)c(C#N)c2c1COC(C)(C)C2` the “activity change, negative = inhibition” value was 0.987%. In the case of `CCOc1cc2cc(C(=O)c3cc(C)ccc3O)cnc2cc1OCC`, the “activity change, negative = inhibition” value is reported as -39.3%. For `O=C(O)c1ccc(CSc2ccc(Cl)cc2Cl)cc1`, the “activity change, negative = inhibition” value was -47.7%. `Cc1ccc(C2C=C(c3ccc(Cl)cc3)Nc3nc(NC(=O)CCC(=O)O)nn32)cc1` (stereo unspecified) was tested, and the “activity change, negative = inhibition” value was 39.4%. `Cc1cc(C)cc(C(=O)NC2C(=O)N3C(C(=O)O)=C(CSc4nnc(C)s4)CSC23)c1` (stereo unspecified) was tested, and the Potency was 39.8 µM (active). In the case of `Cc1ccc(NC(=O)C2=Cc3sc4c(c3CS2)CCCC4)c(C)c1`, the Potency is reported as 20 µM (active). For `Fc1ccc(/C=N/N=C/c2ccc(F)cc2F)c(F)c1`, the “activity change, negative = inhibition” value was 61.1%. `Cc1ccc(C(NC(=O)Cc2cccs2)C(=O)Nc2ccc3c(c2)OCO3)cc1` (stereo unspecified) was tested, and the “activity change, negative = inhibition” value was -0.457%. In the case of `COc1cccc(NC(=O)c2ccc3c(c2)NC(C)(COc2ccccc2)CO3)c1` (stereo unspecified), the “activity change, negative = inhibition” value is reported as -2.36% [at 176 µM]. With `CCOc1ccc(Cl)cc1-c1cc(C(=O)NCc2cccs2)[nH]n1` the “activity change, negative = inhibition” value was 2.11%. In the case of `CCN(CC)CCNc1ncnc2c1cnn2-c1cc(Cl)ccc1C`, the “activity change, negative = inhibition” value is reported as -27.4%. `CCc1nnsc1C(=O)N(C)Cc1c(F)cccc1Cl` was tested, and the “activity change, negative = inhibition” value was 34%. With `Cc1cccnc1C(NC(=O)C1CCN(Cc2ccc(Cl)c(Cl)c2)CC1)c1ccc(Cl)cc1` (stereo unspecified) the “activity change, negative = inhibition” value was -10.3%. In the case of `C/C(=N/NC(=S)NCc1ccccc1)c1cccc(C(F)(F)F)c1`, the Potency is reported as 12.6 µM (active). In the case of `O=C(NC1CCNC1)C1CCN(c2nc(-c3ccccc3)nc3c2CCC3)CC1` (stereo unspecified), the “activity change, negative = inhibition” value is reported as 12.3%. In the case of `COc1ccc(/C(O)=C2/C(=O)C(=O)N(CC3CCCO3)C2c2ccc(OC)c(OC)c2)cc1` (stereo unspecified), the Potency is reported as 17.8 µM (active). For `COc1c(I)cc(Br)cc1/C=C/C(=O)O`, the “activity change, negative = inhibition” value was -10.9%. With `O=C(CSc1nnc(-c2ccncc2)n1C1CCCCC1)Nc1ccccc1` the “activity change, negative = inhibition” value was -13.7%. With `CN(c1ccccc1)c1cc(=O)c2ccnc(NC3CCOCC3)c2o1` the “activity change, negative = inhibition” value was 9.42% [at 176 µM]. With `CC(=O)C1=C(C)N(Cc2ccc(Cl)cc2)C(=S)NC1c1ccc(F)cc1` (stereo unspecified) the Potency was 44.7 µM (active). For `Cc1cnc(C)n1CCN`, the “activity change, negative = inhibition” value was 43.7%. For `O=C(Cn1ccc2cc(Cl)ccc21)Nc1ccc2[nH]ccc2c1`, the “activity change, negative = inhibition” value was 1.07%. `Cc1nn(Cc2cccc(F)c2)c(C)c1NS(=O)(=O)c1c(C)nn(C)c1C` was tested, and the “activity change, negative = inhibition” value was -45.1%. `CCN(CC)S(=O)(=O)c1ccc(-c2csc(-c3ccc(OC)c(OC)c3)n2)cc1` was tested, and the “activity change, negative = inhibition” value was -13.9%. For `Cc1ccccc1Nc1nc(C(=O)NCCCN2CCOCC2)cs1`, the “activity change, negative = inhibition” value was 0.395%. With `COc1ccc(C(=O)/C(C#N)=C\c2ccccc2OC(F)F)cc1` the “activity change, negative = inhibition” value was -60.9%. With `CS(=O)(=O)c1ccc(-c2csc(NC3CCCCC3)n2)cc1` the “activity change, negative = inhibition” value was -2.88%. `CC(C(=O)NC1CCS(=O)(=O)C1)N1C(=O)/C(=C/c2ccc(Cl)cc2)SC1=S` (stereo unspecified) was tested, and the Potency was 35.5 µM (active). `Cc1nc2nc(CC(=O)NCc3ccccc3)nn2c(C)c1Cc1ccc(Cl)cc1` was tested, and the “activity change, negative = inhibition” value was -9.31%. With `O=C1COc2ccc(Nc3ccccc3F)nc2CN1Cc1ccccc1F` the “activity change, negative = inhibition” value was -16.2% [at 176 µM]. `Cc1ccc2[nH]cc(C(C(=O)O)N3CCN(S(=O)(=O)c4ccccc4)CC3)c2c1` (stereo unspecified) was tested, and the “activity change, negative = inhibition” value was -23.2%. For `COc1ccc(-c2c(C)c3ccc(OCC(=O)OC(C)(C)C)cc3oc2=O)cc1OC`, the “activity change, negative = inhibition” value was 16.1%. For `Cc1ccccc1C(=O)NCCN=C1NS(=O)(=O)c2ccccc21`, the “activity change, negative = inhibition” value was 9.19%. For `CNC(=O)NC(=O)CSc1nnc(-c2ccc(F)cc2)n1CC1CCCO1` (stereo unspecified), the “activity change, negative = inhibition” value was -1.78%. In the case of `Fc1ccc(N/N=C/c2cccc(/C=N/Nc3ccc(F)cc3F)c2)c(F)c1`, the Potency is reported as “inactive”. With `CCc1ccc(-c2nc(SCc3ncc(-c4ccccc4)o3)n[nH]2)cc1` the “activity change, negative = inhibition” value was -7.84%. For `CCCn1c(C)c(C)c(-c2nc3ccccc3[nH]2)c1NC(=O)CC(C)C`, the “activity change, negative = inhibition” value was -30%. For `Cc1ccccc1CN1CCCn2nc(C)c(-c3cccnc3N3CCOCC3)c21`, the Potency was 28.2 µM (active). `COc1ccc(-n2c(-c3ccc(OC)c(OC)c3)n[nH]c2=S)cc1` was tested, and the Potency was 17.8 µM (active). For `C#CCNC(=O)CC[C@@H]1CNC(=O)[C@@H]2C[C@H](NC(=O)Nc3cccc(Cl)c3)CN12`, the activity change, negative = inhibition was -15.5% [at 176 µM]. In the case of `CCCCn1c2ccccc2c2nnc(SCc3ccc(F)cc3)nc21`, the “activity change, negative = inhibition” value is reported as -38.6%. In the case of `O=C(c1ccc2c(c1)OCO2)N1CCC(n2c(=O)[nH]c3ccccc32)CC1`, the “activity change, negative = inhibition” value is reported as -25.6%. In the case of `Cc1ccc(-n2ccc(C=O)c2)c(C)c1`, the “activity change, negative = inhibition” value is reported as 9.12%. `O[C@@H]1C[C@H](c2ccccc2)N(Cc2cccs2)C[C@H]1n1cc(C2CC2)nn1` was tested, and the “activity change, negative = inhibition” value was 0%. In the case of `Cc1cccc(NC(=O)N2CCCCCC2)c1C`, the “activity change, negative = inhibition” value is reported as 7.92%. In the case of `COCCCNC(=O)CN(C)C(=O)c1cccc(C(F)(F)F)c1`, the “activity change, negative = inhibition” value is reported as 5.64%. For `N#Cc1ccc(CN2C[C@@H]3C[C@H]2C(=O)Nc2ccccc2O3)cc1`, the “activity change, negative = inhibition” value was 11.6% [at 176 µM]. In the case of `O=C(c1cccc(F)c1)N1CCC(O)(c2cccnc2)CC1`, the “activity change, negative = inhibition” value is reported as 0%. In the case of `O=C(O)C(c1ccccc1)N1C(=O)/C(=C\c2ccc(-c3cccc(Cl)c3)o2)SC1=S` (stereo unspecified), the Potency is reported as 2 µM (active). `Oc1ccccc1CN1C[C@H](O)C[C@H]1c1nc(Cc2ccc(F)cc2Cl)no1` was tested, and the “activity change, negative = inhibition” value was -13.1% [at 176 µM]. With `CNCCC(F)(F)F` the Potency was 15.8 µM (active). With `Cc1noc(C)c1-c1cc(NCc2cccnc2)ncn1` the Potency was 31.6 µM (active). In the case of `CC(C)Cn1cncc1CNC(=O)c1ccc2nc(-c3ccc(F)cc3)cn2c1`, the “activity change, negative = inhibition” value is reported as 121%.
